Hits are enriched below; roughly 3.5% of the tested compounds scored in any of these assays.
Pf apPOL inh – Pf-apPOL DNA polymerase inhibition | AID 1794808 | Recombinant Pf-apPOL, molecular beacon fluorescence, 1.5 h | inhibition, % at 10 µM | 0.25% of 210,000 active
mHTT-CaM PPI inh – mHTT-calmodulin interaction abrogation; AID 1671202; inhibition, % at 15 µM; AlphaScreen His-mHTT/GST-CaM binding, luminescence; 3.6% of 190,000 active; P42858;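 also: 0% = both proteins with DMSO and 100% = one protein alone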
* marks the source's active call; other numbers are inactive results; i = inactive; . = no result given. Rule as the data show it: active = inhibition above about 50%; inactive = the rest.

SMILES	Pf apPOL inh	mHTT-CaM PPI inh
O=C(CCN1CCN(C2c3ccccc3-c3ccccc32)CC1)Nc1ccccc1F	-2	15
O=C(Oc1ccc2c(c1)OC(=Cc1ccccc1)C2=O)c1ccco1	-4	4
COc1ccc(NC(=O)c2ncn[nH]2)cc1	2	-1
CC(C)c1ccc(S(=O)(=O)N=C2C=CC(=O)C=C2)cc1	1	86*
COc1ccc(-c2c(NC(=O)C3CCCCC3)oc3c(C)cccc3c2=O)cc1OC	-7	8
Cc1ccccc1-c1onc(C)c1C(=O)N1CCSCC1	-1	-1
Cc1ccccc1CN(CC(C)O)CC(C)O (centres undefined)	-10	-10
COc1ccc(C=C2Oc3c(ccc4c3CN(Cc3ccco3)CO4)C2=O)cc1OC	-29	58*
O=S(=O)(NCCc1ccc(F)cc1)c1ccc(Cl)cc1	-7	-17
COc1ccc(NC(=O)c2cc3c(n2C)CCN(Cc2ccc(C)cc2)C3)cc1OC	-2	50*
COc1ccc(-c2cc3nc4c(c(=O)n3[nH]2)CCN(C(=O)Nc2ccccc2Cl)C4)cc1	2	2
Cc1ccc(C2Oc3ccccc3C3=C2C(c2ccc(F)cc2)n2ncnc2N3)cc1 (centres undefined)	2	3
Cc1[nH]c2ccccc2c1SCCNC(=O)C(C)(C)Oc1ccc(Cl)cc1	1	98*
CCC(C(=O)NC1CCCC(C)C1C)N1C(=O)COc2ccccc21 (centres undefined)	-10	-14
O=C(Nc1cccnc1)c1ccc(Cl)cc1Cl	-2	-1
COc1cccc(-c2nc(-c3ccc4ncn(C)c4c3)no2)c1	-6	-8
O=C1C(=Cc2ccccc2F)Oc2cc(O)ccc21	1	-6
O=C(c1ccc(F)cc1)N1CCC(CCNS(=O)(=O)c2cccc3cccnc23)CC1	-4	45
O=C(c1ccccc1)N1CCc2nc3cc(-c4ccccc4Cl)[nH]n3c(=O)c2C1	6	13
CSc1cccc(NC(=O)N2CCC(N3CCN(Cc4ccc(C)cc4)C3=O)CC2)c1	1	13
O=C(CCc1c[nH]c2ccccc12)OCC(=O)c1cccc([N+](=O)[O-])c1	-14	41
c1coc(-c2nccs2)c1	2	.
COc1cc(/C=C2\C(=O)ON=C2C)cc(Cl)c1OCc1ccc(C)cc1	0	95*
O=C1C(Nc2cccc(C(F)(F)F)c2)=C(N2CCOCC2)C(=O)c2ccccc21	-10	66*
CC1(C)CC(=O)C2=C(C1)N(c1cccc(C(F)(F)F)c1)C(N)=C(C#N)C2c1cccs1 (centres undefined)	-5	67*
SMILES	Pf apPOL inh	mHTT-CaM PPI inh
COc1ccc(C=C2Oc3cc(OS(=O)(=O)c4ccc(F)cc4)ccc3C2=O)c(OC)c1OC	5	-6
COc1ccccc1-c1ccc2oc(C3CCCN3C(=O)C(C)C)nc2c1 (centres undefined)	0	47
Cc1ccc(C)c(N2CCN(C(=O)c3cn4c(n3)CCCC4)CC2)c1	-5	51*
CC(=O)C1=C(C)NC(SCC(=O)c2cc(Cl)ccc2Cl)=C(C#N)C1c1ccco1 (centres undefined)	-1	2
O=C(Nc1ccc(-c2nc3cc(Cl)ccc3o2)cc1)c1ncn[nH]1	-180	83*
CC1CCN(C(=O)c2ccc3c(c2)CC(=O)N3Cc2ccc(F)cc2)CC1	-6	15
CCCCOc1ccc(/C=C2\N=C(c3ccccc3F)OC2=O)cc1	2	-6
O=C(C1CCCO1)N1CCN(c2ccc(-n3cccn3)nn2)CC1 (centres undefined)	2	3
COc1cccc(C2Nc3ccccc3NC3=C2C(=O)CC(c2ccc(Cl)cc2)C3)c1OC (centres undefined)	5	80*
Cn1ccc(-c2nnc(NC(=O)c3cnc4ccccc4n3)o2)n1	6	30
CC(NC(=O)c1cn2c(n1)CCCC2)c1ccc(F)cc1 (centres undefined)	-8	10
CC1(C)C(C=C(Cl)Cl)C1C(=O)Nc1ccc(Cl)c(Cl)c1 (centres undefined)	-6	-21
COc1cc(OC)c2ccc(=O)oc2c1C(CCN1CCOCC1)c1ccc2c(c1)OCO2 (centres undefined)	-9	41
Nc1ccc(N)c2c1C(=O)c1c(N)ccc(N)c1C2=O	-2	92*
COc1cc(/C=C/c2cc(C(F)(F)Cl)[nH]c(=O)n2)ccc1O	1	26
N#CC(=CNc1nccs1)S(=O)(=O)c1ccc(Cl)cc1	8	.
O=[N+]([O-])c1cccc(C=Nc2ccc(O)c(-c3nc4ccccc4[nH]3)c2)c1O	0	68*
Cc1ccc(N2C=C(C(=O)N3CCCCC3)S(=O)(=O)c3ccccc32)cc1Cl	-2	-7
O=C(Cn1[nH]c2c(cnc3ccc(Cl)cc32)c1=O)Nc1cccc(Cl)c1	0	21
COc1cc([N+](=O)[O-])ccc1NC(=O)c1cnc2n(c1=O)CCS2	-3	-3
Cc1ccc(C(=O)N2CC(=O)Nc3ccc(Br)cc3C2c2ccccc2)cc1C (centres undefined)	-4	98*
N=C1S/C(=C\c2ccc(-c3cccc(F)c3)o2)C(=O)N1c1nccs1	-9	62*
O=C(CSc1nc2c(c(=O)n1-c1ccc([N+](=O)[O-])cc1)SCC2)NCc1ccco1	-7	1
COc1ccc(C2CC(=O)C3=C(C2)Nc2ccccc2NC3c2cc(C)ccc2C)cc1 (centres undefined)	0	62*
COc1ccc2cccc(NC(=O)c3c[nH]c4ccccc34)c2n1	-1	58*
SMILES	Pf apPOL inh	mHTT-CaM PPI inh
Cc1ccccc1C(=O)N1CCc2c(c(-c3nc(-c4ccccc4F)no3)nn2C)C1	-1	-5
COc1ccc(C(C)NC(=O)c2c(C)noc2-c2cccnc2)cc1 (centres undefined)	-5	-9
COc1ccc(S(=O)(=O)NCCC2CCN(C(=O)c3ccccc3)CC2)cc1Cl	0	23
O=C1CCN(Cc2ccc(O)cc2)CCN1[C@H](CO)Cc1ccccc1	-1	-4
COc1ccc(Nc2c([N+](=O)[O-])cc([N+](=O)[O-])c3cccnc23)cc1	-4	14
CCOc1ccc(C(=O)NC2(c3nc(-c4ccncc4)no3)CCCCC2)cc1OCC	1	12
CC1CC[N+](C)(CC(O)COc2ccc(C34CC5CC(CC(C5)C3)C4)cc2)CC1 (centres undefined)	-1	-9
CC(=O)N(C1=C(N2CCCCC2)C(=O)c2ccccc2C1=O)c1cccc(Cl)c1	3	76*
COc1ccc(C2/C=C\CC(OCc3ccccc3)CC(=O)N2Cc2cccc(F)c2)cc1 (centres undefined)	-7	100*
COc1ccc(-c2cc(C(F)(F)F)nc(-n3cc([N+](=O)[O-])nc3C)n2)cc1	7	1
CCn1cc2c3c(cccc31)CN(C(=O)c1ccco1)CC2	-2	-8
COc1ccc(NC(=O)CCOc2ccccc2)c(OC)c1	-138	2
O=C(c1cc2cc(Cl)ccc2[nH]1)N1CCC(c2noc(-c3ccccc3)n2)CC1	8	83*
CCc1ccc(/C=C2\C(=O)Nc3ccc(Br)cc32)cc1	-4	74*
CCCOC(=O)c1cc([N+](=O)[O-])cc2c1-c1ccc([N+](=O)[O-])cc1C2=O	-1	.
CN(C)c1ccc(/C=C/CN2CCN(Cc3ccccc3)CC2)cc1	1	56*
CC1CCCC(N2CC(=O)N(C3CCCCC3)C(c3ccc(F)cc3)C2=O)C1C (centres undefined)	-6	34
CCSc1nc2c3cc(OC)ccc3n(C)c2c(=O)n1C	-5	-4

Bioassay records from PubChem.
